# Experimental data: ChEMBL document CHEMBL5308541, “MAIP: An Open-Source Tool to Enrich High-Throughput Screening Output and Identify Novel, Druglike Molecules with Antimalarial Activity” (ACS Med Chem Lett, 2023)
# Screen size: about 4,800 compounds; about 420 (8.8%) showed an effect of 50% or more. Only a selection was taken, and strong results are over-represented in it overall.
# System: Plasmodium falciparum
# Test: Confirmatory screen in NF54 nanoGlo assay, in single point, at 2uM, 72h
# Assay type: functional, Erythrocyte
# Conditions: timepoint 72 hour
row,SMILES,% Inhibition [%]
1,Cc1ccc(CNc2ncnc(N)c2Cl)c(N2CCCC2)n1,50
2,CN(C)CC12CNCC1CN(c1ccnc3cc(Cl)ccc13)C2 (stereo not drawn),98
3,CN1CCC(N(C)c2ccccc2CNC[C@@H](O)c2cccc(Cl)c2)CC1,23
4,CC(C)(C)c1ccc(CNC[C@H](O)c2ccc(F)cc2F)cc1,95
5,CN1C2CCC1CC(OC(=O)C1CCC(C(=O)OC3CC4CCC(C3)N4C)(c3ccccc3)c3ccccc31)C2 (stereo not drawn),49
6,Fc1ccc(N2CC[C@H](CN3CCC(c4c[nH]c5ccccc45)(c4c[nH]c5ccccc45)CC3)C2)cc1,97
7,O[C@@H](CNCc1ccc2c(c1)CCO2)c1ccc(F)c(F)c1,61
8,CN1CCN(c2ccc(C(F)(F)F)cc2NCc2cnc[nH]2)CC1,62
